Most compounds without a hit are left out; they make up all but 6.9% or so of the library.
SKKanGAS inh – SKKanGAS growth inhibition; inhibition, % at 7.5 µM; 1.3% of 300,000 active; S. pyogenes SKKanGAS, kanamycin growth, BacTiter-Glo, 6 h;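 active = mean replicate score, as percent of positive control median, at least 50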;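 note: strain carries kanamycin resistance gene driven by streptokinase promoter and grows in 40 µg/ml kanamycin; loss of luminescence reflects streptokinase promoter inhibition or plain growth inhibition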
Mdm2-MdmX inh – human Mdm2/MdmX binding inhibition. AID 485346. inhibition, % at 8 µM. SaOS-2 split-luciferase Mdm2/MdmX complementation, luminescence. 3% of 330,000 active. O15151+Q00987;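 active = inhibition of at least 50% at 8 µM in the primary screen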
Target sequence (O15151 whole entry, looked up): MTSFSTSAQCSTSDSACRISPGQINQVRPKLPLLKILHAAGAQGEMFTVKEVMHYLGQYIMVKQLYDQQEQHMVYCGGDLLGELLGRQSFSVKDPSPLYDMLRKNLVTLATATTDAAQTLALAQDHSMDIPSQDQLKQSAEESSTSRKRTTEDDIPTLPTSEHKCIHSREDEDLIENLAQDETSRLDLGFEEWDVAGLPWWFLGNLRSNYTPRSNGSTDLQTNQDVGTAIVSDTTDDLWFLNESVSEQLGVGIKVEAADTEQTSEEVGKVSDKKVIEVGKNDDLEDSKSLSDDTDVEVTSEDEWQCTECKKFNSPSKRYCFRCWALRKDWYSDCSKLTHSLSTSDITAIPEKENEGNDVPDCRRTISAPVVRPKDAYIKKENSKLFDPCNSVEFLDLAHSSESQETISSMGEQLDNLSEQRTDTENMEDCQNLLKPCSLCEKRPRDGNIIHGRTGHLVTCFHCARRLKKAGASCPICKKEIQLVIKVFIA
Target sequence (Q00987 whole entry, looked up): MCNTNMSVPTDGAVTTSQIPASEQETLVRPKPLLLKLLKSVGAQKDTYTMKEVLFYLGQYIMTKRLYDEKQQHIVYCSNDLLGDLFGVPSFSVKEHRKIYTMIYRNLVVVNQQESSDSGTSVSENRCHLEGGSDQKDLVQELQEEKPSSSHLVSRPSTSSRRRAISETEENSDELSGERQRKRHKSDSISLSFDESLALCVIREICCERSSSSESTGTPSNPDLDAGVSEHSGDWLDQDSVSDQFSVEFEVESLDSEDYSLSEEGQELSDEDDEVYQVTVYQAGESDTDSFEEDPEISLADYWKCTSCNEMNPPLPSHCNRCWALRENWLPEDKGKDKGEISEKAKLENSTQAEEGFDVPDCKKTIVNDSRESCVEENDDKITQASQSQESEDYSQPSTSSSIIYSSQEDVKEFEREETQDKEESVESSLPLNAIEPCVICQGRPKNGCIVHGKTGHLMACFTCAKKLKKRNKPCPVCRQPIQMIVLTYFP
MPTP block – permeability transition pore inhibition | isolated mouse mitochondria, Ca2+ swelling absorbance, 30 min | AID 602449 | 1.4% of 360,000 active | inhibition, % at 10 µM;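 active = inhibition of 50% or more, scaled per plate between neutral and stimulator controls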
Beta cell apopt – beta cell apoptosis inhibition | protection from apoptosis, % (no concentration beside the values) | 0.8% of 300,000 active | INS-1E cytokine-induced death, ATP luminescence, 48 h; percent of positive-control rescue, neutral wells zero | AID 435005;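 active = Every replicate reaches about 75%, or at least half do and their mean reaches it too, limit read from the data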;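 note: higher means more ATP so stronger rescue from cytokine killing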
CSC inhib – blocks cancer stem cells | 1.1% of 300,000 active | inhibition, % at 7.5 µM | AID 2717 | cancer stem cell-like cells viability, luminescence; in the data active = inhibition above about 75%; tested in HMLE shEcad cells
NR3A LBD binder – modulates the human NR3A ligand-binding domain. NR3A LBD differential scanning fluorimetry, Tm shift; 0% = protein alone, 100% = glycine-bound protein. Tm shift relative to glycine control, % at 25 µM. 2.5% of 340,000 active;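 active = melting temperature shift of at least 10% of the positive control shift, at one fixed dose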
Rh123 counter – Rhodamine 123 counter-screen of mitochondrial pore hits; shares compounds with MPTP block; isolated mitochondria, membrane potential, Rhodamine 123 fluorescence; inhibition, % at 10 µM; 78% of 5,000 active; in the data active = inhibition above about 22%
MPTP abs DR – MPTP inhibition, dose response swelling confirmation. shares compounds with MPTP block. isolated mitochondria swelling, absorbance. IC50, µM. 58% of 780 active; in the data active = IC50 below about 20 µM
MPTP counter DR – active in counter-screen for permeability transition pore inhibitors; shares compounds with MPTP block; isolated mitochondria counterscreen, fluorescence read-out; IC50, µM; 49% of 780 active; in the data active = IC50 below about 80 µM
Hits are given with their value.

CN(C)CCOC(=O)c1cn(Cc2ccccc2)c2ccccc12 was read as SKKanGAS inh inactive, Mdm2-MdmX inh inactive, MPTP block 59, Beta cell apopt inactive, CSC inhib inactive, NR3A LBD binder inactive, Rh123 counter inactive, MPTP abs DR 18 and MPTP counter DR inactive.
`COC(=O)C1=C(c2cc3ccccc3o2)C[C@@H]2CC[C@H]1N2C(=O)N1CCC(O)CC1` gave SKKanGAS inh inactive, Mdm2-MdmX inh inactive, MPTP block inactive, Beta cell apopt inactive, CSC inhib inactive and NR3A LBD binder inactive.
For c1ccc2c(N3CCNCC3)cccc2c1 the results were SKKanGAS inh inactive, Mdm2-MdmX inh inactive, MPTP block 70, Beta cell apopt inactive, CSC inhib inactive, NR3A LBD binder inactive, Rh123 counter inactive, MPTP abs DR 19 and MPTP counter DR inactive.
For CC(C)c1ccc(-n2c(O)c(/C=N/NC(=O)c3ccncc3)c(=O)[nH]c2=O)cc1 the results were SKKanGAS inh inactive, Mdm2-MdmX inh inactive, MPTP block inactive, Beta cell apopt inactive, CSC inhib inactive and NR3A LBD binder inactive.
Cc1ccc(O)c(CN2CCC3CCC(C3)C2)c1 (configuration not stated) was read as MPTP block inactive and NR3A LBD binder inactive.
For CCC(=NCCO)c1c(O)n(C2CCCCC2)c(=O)[nH]c1=O the results were SKKanGAS inh inactive, Mdm2-MdmX inh inactive, MPTP block inactive, Beta cell apopt inactive, CSC inhib inactive and NR3A LBD binder inactive.
For COC1=C(C)C(=O)O[C@]12C(=O)C(C)=C1CCCCN3[C@H]([C@@H]4C[C@H](C)C(=O)O4)CC[C@]132 the results were Mdm2-MdmX inh inactive, MPTP block inactive, Beta cell apopt inactive, CSC inhib inactive and NR3A LBD binder inactive.
For Cc1c(NS(=O)(=O)c2ccccc2)ccc([N+](=O)[O-])c1Cl the results were MPTP block 98, NR3A LBD binder inactive and Rh123 counter 90.
Screening CCCCCSc1cc(OC)c(CCN(C)C)cc1OC returned SKKanGAS inh inactive, Mdm2-MdmX inh inactive, MPTP block 84, Beta cell apopt inactive, CSC inhib inactive, NR3A LBD binder inactive, Rh123 counter inactive, MPTP abs DR 6.3 and MPTP counter DR inactive.
For CSc1ncc(/C=C2/C(=O)NC(=O)N(c3ccc(C)cc3)C2=O)cn1 the results were SKKanGAS inh inactive, Mdm2-MdmX inh inactive, MPTP block inactive, Beta cell apopt inactive, CSC inhib inactive and NR3A LBD binder inactive.
CC1CCC(C(C)C)C(OP(N)(=O)c2ccccc2)C1 (configuration not stated) was read as SKKanGAS inh inactive, Mdm2-MdmX inh inactive, MPTP block inactive, Beta cell apopt inactive and NR3A LBD binder inactive.
`CC(=O)c1cn(CCCOc2ccccc2)c2ccccc12` gave SKKanGAS inh inactive, Mdm2-MdmX inh inactive, MPTP block 82, Beta cell apopt inactive, NR3A LBD binder inactive and Rh123 counter 56.
`CCC(=NCc1ccc2c(c1)OCO2)c1c(O)n(C2CCCCC2)c(=O)[nH]c1=O` gave SKKanGAS inh inactive, Mdm2-MdmX inh inactive, MPTP block 78, Beta cell apopt inactive, CSC inhib inactive, NR3A LBD binder inactive and Rh123 counter 68.
CC(NCc1cccc(Cl)c1Cl)C(O)c1ccccc1 (configuration not stated) was read as SKKanGAS inh inactive, Mdm2-MdmX inh inactive, MPTP block 72, Beta cell apopt inactive, CSC inhib inactive, NR3A LBD binder inactive, Rh123 counter inactive, MPTP abs DR inactive and MPTP counter DR inactive.
Screening CC1([N+](=O)[O-])COP(=O)(NCc2cccnc2)OC1 (configuration not stated) returned MPTP block inactive and NR3A LBD binder inactive.
For O=[N+]([O-])c1ccc(N2CCCC(C(F)(F)F)C2)c2ccncc12 (configuration not stated) the results were SKKanGAS inh inactive, Mdm2-MdmX inh inactive, MPTP block 77, Beta cell apopt inactive, CSC inhib inactive, NR3A LBD binder inactive and Rh123 counter 90.
Screening CCCCCSc1cc(O)c(C(CNC)C(C)C)cc1OC (configuration not stated) returned SKKanGAS inh inactive, Mdm2-MdmX inh inactive, MPTP block inactive, Beta cell apopt inactive, CSC inhib inactive and NR3A LBD binder inactive.
`N#CC12CC(=O)N1Cc1cnnn1-c1ccccc12` (configuration not stated) gave MPTP block inactive.

Screening results (PubChem BioAssay)
